Experimental findings from the supplement of paper PMC7530171 are described below.

Counter-ions that a name gives are not always drawn. ± gives the standard deviation.

The assay deals with THP-1. In words: THP-1 cell loss relative to DMSO control; higher = more host cell loss (toxicity); extreme values may be limits of the assay. The note with it: 10 µM; 4 days; infection: M. tuberculosis H37Rv. Here is the method:
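OICR kinase inhibitor library screened in duplicate at 10 uM against M. tuberculosis-infected THP-1 macrophages, 4 days at 37 C. THP-1 cell loss (cytotoxicity or loss of adherence) was quantified from Hoechst-stained nuclei counts by high-content imaging and normalised to the 1% DMSO control; 100 = complete loss of host cells.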
On to `CC(=O)c1c(C)c2cnc(Nc3ccc(N4CCNCC4)cn3)nc2n(C2CCCC2)c1=O`, for which the THP-1 cell loss was 30.5 ± 8.2%.

The compound `C=CC(=O)Nc1cc2c(Nc3ccc(F)c(Cl)c3)ncnc2cc1C#CC(C)(C)N1CCN(C)CC1` displayed a THP-1 cell loss of 100%.

With `O=C1NC(=O)c2c1c(-c1ccccc1)cc1[nH]c3ccc(O)cc3c21`, the THP-1 cell loss worked out at 77.75 ± 0.7%.

For `Cc1ccc(C(=O)Nc2cccc(C(F)(F)F)c2)cc1-c1ccc2nc(NCCN3CCOCC3)ncc2c1`, the THP-1 cell loss turned out to be 100%.

Compound `CC(=O)Nc1ccc([C@H](C)C(=O)Nc2ncc(C(C)C)s2)cc1` returned a THP-1 cell loss of 100%.

In turn, `Nc1ncnc2c1c(-c1cccc(OCc3ccccc3)c1)cn2C1CC(CN2CCC2)C1` (stereo not given) showed a THP-1 cell loss of 18.9 ± 6%.

Regarding `CC(C)CC(=O)Nc1n[nH]c2c1CN(C(=O)C1CCN(C)CC1)C2(C)C`, the THP-1 cell loss is 100%.

In turn, `Cc1cc2c(F)c(Oc3ncnn4cc(OC[C@@H](C)O)c(C)c34)ccc2[nH]1` [Brivanib] displayed a THP-1 cell loss of 25.4 ± 0.91%.

`CN(C)CCOc1ccc(-c2nc(-c3ccncc3)c(-c3ccc4c(c3)CC/C4=N\O)[nH]2)cc1` had a THP-1 cell loss of 72.3 ± 11%.

On to `Oc1ccc(Nc2nc(-c3ccc(Cl)cc3)cs2)cc1` [2-(p-Hydroxyanilino)-4-(p-chlorophenyl) thiazole], for which the THP-1 cell loss is 100%.

`Cc1cc(I)ccc1Nc1c(C(=O)NOCC2CC2)cc(F)c(F)c1F`: the THP-1 cell loss amounted to 100%.

Compound `Cn1cc(C2=C(c3ccc(Cl)cc3Cl)C(=O)NC2=O)c2ccccc21` registered a THP-1 cell loss of 15.5 ± 22%.

The compound `NC(=O)Nc1cc(-c2cccc(F)c2)sc1C(=O)N[C@H]1CCCNC1` [AZD-7762 hydrochloride] gave a THP-1 cell loss of 100%.

For `CN1C(=O)C(Cc2c[nH]c3ccccc23)NC1=S` (stereo not given) [Necrostatin-1], the THP-1 cell loss is 2.6 ± 3.7%.

For the compound `COc1ccc(S(=O)(=O)N(C(C)=O)c2ccccc2/C=C/c2cc[n+]([O-])cc2)cc1`, the THP-1 cell loss stood at 51.3 ± 4.4%.

`Nc1ncnc2c1c(I)cn2[C@@H]1O[C@H](CO)[C@@H](O)[C@H]1O` [5-Iodotubercidin]: the THP-1 cell loss is 100%.

`Cc1ccc(NC(=O)c2cccc(N(C)C)c2)cc1NC(=O)c1ccc(O)cc1` registered a THP-1 cell loss of 3.71 ± 3.8%.

`CO[C@H]1C[C@@H]2CC[C@@H](C)[C@@](O)(O2)C(=O)C(=O)N2CCCC[C@H]2C(=O)O[C@H]([C@H](C)C[C@@H]2CC[C@@H](OC(=O)C(C)(CO)CO)[C@H](OC)C2)CC(=O)[C@H](C)/C=C(\C)[C@@H](O)[C@@H](OC)C(=O)[C@H](C)C[C@H](C)/C=C/C=C/C=C/1C` [Temsirolimus]: the THP-1 cell loss was 43 ± 2%.

`CC1=C(C(=O)Nc2cc3cn[nH]c3cc2F)C(c2ccc(C(F)(F)F)cc2)CC(=O)N1` (stereo not given) registered a THP-1 cell loss of 0%.

`Cc1cccc(-c2[nH]c(C(C)(C)C)nc2-c2ccc3c(c2)OCO3)n1` yielded a THP-1 cell loss of 74 ± 1.8%.

As to `C[C@]1(O)C[C@@H](c2nc(-c3ccc4ccc(-c5ccccc5)nc4c3)c3c(N)nccn32)C1`, the THP-1 cell loss is 38.5 ± 4%.

`CCN(CC)CCNC(=O)c1ccc2nc(-c3ccccc3)c(-c3ccc(CN4CCC(n5c(=O)[nH]c6ccccc65)CC4)cc3)nc2c1` [Merck-22-6]: the THP-1 cell loss was 100%.

As to `Oc1cc(-c2nc(-c3ccccc3)[nH]c2-c2ccncc2)ccc1Cl`, the THP-1 cell loss amounted to 100%.

As to `Nc1[nH]nc2nc3ccccc3nc12`, the THP-1 cell loss is 3.97 ± 5.6%.

As to `Cc1cc(Nc2cc(N3CCN(C)CC3)nc(/C=C/c3ccccc3)n2)n[nH]1`, the THP-1 cell loss is 70.7 ± 19%.

In the case of `CCCS(=O)(=O)Nc1ccc(F)c(C(=O)c2c[nH]c3ncc(-c4ccc(Cl)cc4)cc23)c1F`, the THP-1 cell loss is 100%.

The compound `Cc1ccc(NC(=O)c2ccc(CN3CCN(C)CC3)cc2)cc1Nc1nc(-c2cccnc2)cs1` [Masitinib mesylate] displayed a THP-1 cell loss of 62.9 ± 7.5%.

The compound `c1cc(-c2cnn3cc(-c4ccc(OCCN5CCCCC5)cc4)cnc23)ccn1` [Dorsomorphin dihydrochloride] gave a THP-1 cell loss of 100%.

Turning to `CN(C)C[C@@H]1CCn2cc(c3ccccc32)C2=C(C(=O)NC2=O)c2cn(c3ccccc23)CCO1`, the THP-1 cell loss was found to be 100%.

`CCOc1cc(/C=C(\C#N)C(N)=O)cc(CSc2ccccc2)c1O` returned a THP-1 cell loss of 10.3 ± 14%.

Compound `CNc1nccc(-c2cccnc2Oc2cc(C(=O)Nc3cccc(C(F)(F)F)c3)ccc2C)n1` showed a THP-1 cell loss of 100%.

Consider `O=C(c1ccc(Nc2nccc(-c3cc4ccccc4s3)n2)cc1)N1CCC(N2CCCC2)CC1`, for which the THP-1 cell loss was 100%.

Turning to `CN(c1ccccc1CNc1nc(Nc2ccc3c(c2)CC(=O)N3)ncc1C(F)(F)F)S(C)(=O)=O`, the THP-1 cell loss amounted to 100%.

In turn, `O=C(NC1CCNCC1)c1n[nH]cc1NC(=O)c1c(Cl)cccc1Cl` returned a THP-1 cell loss of 90.2 ± 14%.

`COCC(=O)NC/C=C/c1ccc2ncnc(Nc3ccc(Oc4ccc(C)nc4)c(C)c3)c2c1` yielded a THP-1 cell loss of 25.9 ± 5.7%.
